We go through 24 compounds from PubChem BioAssay AID1259421 (Broad Institute, 2018).

“And” between values parts separate entries of the source, which are not always exact repeats. Equal entries are not always repeated. Out of some 6,400 compounds screened, about 610 (9.5%) were called active. No stated cut-off is given here; in the data, active means activity change below about -70%; inconclusive means no clear call, values can overlap the other calls; inactive means above that. Only a selection was taken, and actives are over-represented in it overall.

This test is described as follows: Toxoplasma gondii ME49Luc growth in HeLa cells, luciferase, no IFN-y, primary screen (AID 1259421). To be noted: T. gondii ME49Luc in HeLa, 72 h, stronger effect = lower value, concentration not given here.
Turning to `C[C@@H](N)c1ccc(C(=O)Nc2ccnc3[nH]ccc23)cc1`, the activity change, negative = inhibition was -3.01% (inactive).
The same measure for `CN1CCN(S(=O)(=O)c2ccc(-c3cnc(N)c(C(=O)Nc4cccnc4)n3)cc2)CC1`: -77.6% (active); for `c1ccc(Oc2cccnc2)cc1`: 5.26% (inactive).
As for `O=C(O)CCc1c(C(=O)O)[nH]c2cc(Cl)cc(Cl)c12`, the figure is 12.5% (inactive); as for `Nc1ncnc2c1ncn2[C@H]1CC[C@@H](CO)O1`, 1.09% (inactive).
As for `CCCCCCCC(=O)O`, the figure is 9.6% (inactive) and 5.48% (inactive).
Regarding `CCOC(=O)/C(=N/O)c1csc(N)n1`, the activity change, negative = inhibition is 7.65% (inactive).
The same measure for `CS(=O)c1ccc(-c2nc(-c3ccc(F)cc3)c(-c3ccncc3)[nH]2)cc1` (centres undefined): -85.1% (active) and -89.6% (active).
Turning to `COc1cc2nccc(Oc3ccc(NC(=O)Nc4cc(C)on4)c(Cl)c3)c2cc1OC`, the activity change, negative = inhibition was -84.5% (active).
As to `COc1cc(CCC(C)=O)ccc1O`, the activity change, negative = inhibition was 7.65% (inactive).
As for `COc1cc(SC)ccc1C(=O)N1CCC(Cc2ccccc2)CC1`, the figure is 36.5% (inactive) and 48.1% (inactive); as for `CCOC(=O)c1ccc(OCCC2CCN(c3ccc(C)nn3)CC2)cc1`, 9.97% (inactive); as for `COc1c2ccoc2cc2oc(C)cc(=O)c12`, 0.747% (inactive).
As for `C[C@]12CCC3c4ccc(OS(=O)(=O)O)cc4CCC3C1CC[C@H]2O` (some centres undefined), the figure is -7.66% (inactive); as for `N[C@@H]1CCCC[C@H]1N.O=C(O)C(=O)O.[Pt]`, 10.5% (inactive).
On to `COc1cc([C@@H]2[C@H]3CO[C@@]4(O)C(=O)[C@@H]2C=C([C@H]2Oc5cc(O)cc(O)c5C(=O)[C@@H]2O)[C@@H]34)ccc1O`, for which the activity change, negative = inhibition is -0.383% (inactive).
As for `CNC1CCCN(c2c(F)cc3c(=O)c(C(=O)O)cn(C4CC4)c3c2OC)C1` (centres undefined), the figure is 0.884% (inactive); as for `CC(NC(=O)Cc1cc(F)cc(F)c1)C(=O)NC(C(=O)OC(C)(C)C)c1ccccc1` (centres undefined), 5.05% (inactive).
With `O=C(O)[C@H](O)[C@@H](O)[C@H](O)[C@H](O)CO`, the activity change, negative = inhibition is -60.2% (inactive).
As for `CC(C)(C)Sc1c(CC(C)(C)C(=O)O)n(Cc2ccc(Cl)cc2)c2ccc(OCc3ccc4ccccc4n3)cc12`, the figure is 12.6% (inactive).
For the compound `N=C(N)c1ccc2cc(OC(=O)c3ccc(N=C(N)N)cc3)ccc2c1`, the activity change, negative = inhibition is 4.69% (inactive).
The same measure for `N[C@H](C(=O)O)[C@@H]1CC(Cl)=NO1`: -72.2% (active); for `CCN(CC)c1ccc(/C=N/NC(=O)c2ccc(O)cc2)cc1`: 29.5% (inactive) and 44.8% (inactive); for `C[C@H](NC(=O)/C(C#N)=C/c1ccc(O)c(O)c1)c1ccccc1`: 13.8% (inactive) and 32.8% (inactive).
